Test results from PubChem BioAssay AID1159580 (chemical genetic matrix, 2015).
“And” between values parts separate entries of the source, which are not always exact repeats. Identical values can stand only once. About 2,000 (36%) of roughly 5,500 compounds were called active. Another 18% or so got no clear call; they are omitted. Cut-off read from the data, not from the text of the source: active = normalized growth mostly below about 0.91 (no sharp cut-off); inconclusive = no clear call, values can overlap the other calls; inactive = mostly above about 0.92. Some of the results follow.

Assay: chemical genetic growth profiling, strain panel (AID 1159580);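 note: tested at 20 µM; growth read once vehicle control cultures reached saturation at 30 °C; 1 = growth at the plate median or of vehicle wells; lower values mean less growth of the strain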
Details: S. cerevisiae deletion strains, growth OD

Measured: normalized growth

O=[N+]([O-])c1ccc(O)c([N+](=O)[O-])c1
inactive: locus YDL035C, strain GPR1, stronger effect = lower value 0.871 | locus YDL074C, strain BRE1, stronger effect = lower value 0.824 | locus YDR069C, strain doa4, stronger effect = lower value 0.936 | locus YDR137W, strain rgp1, stronger effect = lower value 0.915 | locus YDR195W, strain ref2 0.927 | locus YGR229C, strain SMI1, stronger effect = lower value 0.81 | locus YHR013C, strain ard1, stronger effect = lower value 0.981 | locus YIL073C, strain SPO22, stronger effect = lower value 0.986 | locus YJR043C, strain POL32, stronger effect = lower value 0.892
0.801 (inactive) and 0.3 (active): locus YJL095W, strain BCK1, stronger effect = lower value
active: locus YAL013W, strain DEP1, stronger effect = lower value 0.837 | locus YAL021C, strain ccr4, stronger effect = lower value 0.869 | locus YAL026C, strain drs2, stronger effect = lower value 0.776 | locus YAL030W, strain snc1, stronger effect = lower value 0.812 | locus YBL061C, strain skt5, stronger effect = lower value 0.832 | locus YBR009C, strain hhf1, stronger effect = lower value 0.823 | locus YBR021W, strain FUR4, stronger effect = lower value 0.647 | locus YBR023C, strain chs3, stronger effect = lower value 0.88 | locus YBR171W, strain sec66, stronger effect = lower value 0.799 | locus YBR229C, strain ROT2, stronger effect = lower value 0.839 | locus YBR231C, strain swc5, stronger effect = lower value 0.851 | locus YBR279W, strain paf1, stronger effect = lower value 0.817 | locus YCL011C, strain gbp2, stronger effect = lower value 0.807 | locus YCL016C, strain dcc1, stronger effect = lower value 0.873 | locus YCL029C, strain bik1, stronger effect = lower value 0.693 | locus YCL069W, strain vba3, stronger effect = lower value 0.775 | locus YCR088W, strain abp1, stronger effect = lower value 0.775 | locus YDL005C, strain med2, stronger effect = lower value 0.875 | locus YDL040C, strain nat1, stronger effect = lower value 0.848 | locus YDL101C, strain DUN1, stronger effect = lower value 0.877 | locus YDL134C, strain PPH21, stronger effect = lower value 0.796 | locus YDL185W, strain tfp1, stronger effect = lower value 0.109 | locus YDL192W, strain arf1, stronger effect = lower value 0.759 | locus YDR001C, strain nth1, stronger effect = lower value 0.766 | locus YDR101C, strain arx1, stronger effect = lower value 0.686 | locus YDR150W, strain NUM1, stronger effect = lower value 0.788 | locus YDR159W, strain sac3, stronger effect = lower value 0.677 | locus YDR162C, strain NBP2, stronger effect = lower value 0.785 | locus YDR297W, strain sur2, stronger effect = lower value 0.826 | locus YDR318W, strain mcm21, stronger effect = lower value 0.727 | locus YDR334W, strain swr1, stronger effect = lower value 0.742 | locus YDR335W, strain msn5, stronger effect = lower value 0.798 | locus YDR388W, stronger effect = lower value 0.694 | locus YDR392W, strain spt3, stronger effect = lower value 0.674 | locus YDR502C, strain sam2, stronger effect = lower value 0.735 | locus YEL003W, strain gim4, stronger effect = lower value 0.829 | locus YEL037C, strain rad23, stronger effect = lower value 0.797 | locus YEL061C, strain CIN8 (second series), stronger effect = lower value 0.794 | locus YEL061C, strain CIN8, stronger effect = lower value 0.817 | locus YER015W, strain faa2, stronger effect = lower value 0.795 | locus YER016W, strain bim1, stronger effect = lower value 0.89 | locus YER110C, stronger effect = lower value 0.64 | locus YER111C, strain swi4, stronger effect = lower value 0.79 | locus YER155C, strain BEM2 (second series), stronger effect = lower value 0.615 | locus YER155C, strain BEM2, stronger effect = lower value 0.63 | locus YER167W, strain BCK2, stronger effect = lower value 0.76 | locus YFR010W, strain ubp6, stronger effect = lower value 0.861 | locus YGL078C, strain dbp3, stronger effect = lower value 0.252 | locus YGL086W, strain mad1, stronger effect = lower value 0.779 | locus YGL167C, strain pmr1, stronger effect = lower value 0.84 | locus YGL173C, strain kem1, stronger effect = lower value 0.822 | locus YGL227W, strain vid30, stronger effect = lower value 0.743 | locus YGL240W, strain doc1, stronger effect = lower value 0.739 | locus YGL248W, strain PDE1, stronger effect = lower value 0.81 | locus YGL253W, strain hxk2, stronger effect = lower value 0.717 | locus YGR078C, strain PAC10, stronger effect = lower value 0.789 | locus YGR135W, strain pre9, stronger effect = lower value 0.76 | locus YGR252W, strain gcn5, stronger effect = lower value 0.709 | locus YHR027C, strain rpn1, stronger effect = lower value 0.814 | locus YHR079C, strain IRE1 (second series), stronger effect = lower value 0.665 | locus YHR079C, strain IRE1, stronger effect = lower value 0.254 | locus YHR094C, strain hxt1, stronger effect = lower value 0.681 | locus YHR129C, strain ARP1, stronger effect = lower value 0.738 | locus YHR142W, strain chs7, stronger effect = lower value 0.792 | locus YHR200W, strain rpn10, stronger effect = lower value 0.736 | locus YIL066C, strain RNR3, stronger effect = lower value 0.794 | locus YIL125W, strain kgd1, stronger effect = lower value 0.211 | locus YIR030C, strain dcg1, stronger effect = lower value 0.694 | locus YJL092W, strain hpr5, stronger effect = lower value 0.759 | locus YJL095W, strain BCK1 (second series), stronger effect = lower value 0.834 | locus YJL115W, strain asf1, stronger effect = lower value 0.757 | locus YJL129C, strain trk1, stronger effect = lower value 0.694 | locus YJL134W, strain LCB3, stronger effect = lower value 0.777 | locus YJL154C, strain vps35, stronger effect = lower value 0.773 | locus YJL164C, strain tpk1, stronger effect = lower value 0.863 | locus YJL166W, strain qcr8, stronger effect = lower value 0.85 | locus YJL168C, strain set2, stronger effect = lower value 0.719 | locus YJL187C, strain SWE1 (second series), stronger effect = lower value 0.825 | locus YJL187C, strain SWE1, stronger effect = lower value 0.842 | locus YJR066W, strain TOR1, stronger effect = lower value 0.254 | locus YJR075W, strain HOC1, stronger effect = lower value 0.824
